Compound activity as filed in PubChem.
Hits are enriched below; roughly 1.4% of the tested compounds scored in any of these assays.
Rango release inh: prevents RanGTP from dissociating the Rango-importin beta complex | Biochemical FRET Rango-importin beta, RanGTP-induced dissociation | Potency, µM (top dose mostly 46.1 µM), inactives show top-dose activity change, negative = inhibition | 0.071% of 340,000 active | AID 540253; further: potency means the concentration at half of the fitted maximal effect; % of control where 0% means no effect; nearly all actives have a fitted effect of over 45% in size
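Compounds preincubate 5 min with complex of recombinant Rango and importin beta in PBS with 1 mM DTT. Ran (0.6 uM) loaded with 2 mM GTP plus 0.2 uM RCC1 starts dissociation; FRET is recorded 45 min later.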
Mm-Cpn inhibitor: blocks the Methanococcus maripaludis chaperonin Mm-Cpn; Potency, µM (doses to about 76.9 µM), for the others: at the top dose activity, negative = inhibition, most hits filed as inhibitors; AID 504842; 0.031% of 330,000 active; purified Mm-Cpn ATPase, ADP Transcreener TR-FRET; active means well fitted inhibition curve with a large enough effect; inconclusive means small, poorly fitted or top-dose-only effect; further: potency means the concentration at half of the fitted maximal effect; on the % scale 0 is the no-effect control and ±100 the full control effect; nearly all actives have a fitted effect of over 80% in size
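Compound-treated chaperonin, 25 nM final, turns over 10 uM ATP at 37°C for 30 min following a 10 min preincubation; ADP generated competes with ADP-d2 for Eu-cryptate antibody, lowering FRET.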
CCT modulator: modulators of cytosolic chaperonin (CCT/TRiC) activity; 0.3% of 360,000 active; activity change, % (concentration not given with the values), hits read low; purified chaperonin ATPase assay, HTRF ADP detection, 30 min; AID 651819; in the data active means activity change below about -30%; further: on the % scale 0 is the no-effect control and ±100 the full control effect
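ATPase activity: ADP formed was measured by HTRF Transcreener (665/615 nm ratio) after 30 min at 37 deg C with 10 uM ATP. Compounds screened at one 76 uM concentration against 40 or 20 nM TRiC in Tris pH 7.4/KCl/MgCl2/DTT buffer.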
Rango-impB inh: Rango-importin beta binding inhibition. Rango CFP/YFP FRET sensor + importin beta, 45 min. Potency, µM (titrated, usually from 92.2 µM), inactives show top-dose inhibition of complex formation. 0.031% of 340,000 active. AID 540263;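 further: potency means the concentration at half of the fitted maximal effect; 0% = DMSO wells and 100% = buffer wells lacking importin beta; nearly all actives have a fitted effect of over 15% in size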
Target sequence (Q14974 whole entry, looked up): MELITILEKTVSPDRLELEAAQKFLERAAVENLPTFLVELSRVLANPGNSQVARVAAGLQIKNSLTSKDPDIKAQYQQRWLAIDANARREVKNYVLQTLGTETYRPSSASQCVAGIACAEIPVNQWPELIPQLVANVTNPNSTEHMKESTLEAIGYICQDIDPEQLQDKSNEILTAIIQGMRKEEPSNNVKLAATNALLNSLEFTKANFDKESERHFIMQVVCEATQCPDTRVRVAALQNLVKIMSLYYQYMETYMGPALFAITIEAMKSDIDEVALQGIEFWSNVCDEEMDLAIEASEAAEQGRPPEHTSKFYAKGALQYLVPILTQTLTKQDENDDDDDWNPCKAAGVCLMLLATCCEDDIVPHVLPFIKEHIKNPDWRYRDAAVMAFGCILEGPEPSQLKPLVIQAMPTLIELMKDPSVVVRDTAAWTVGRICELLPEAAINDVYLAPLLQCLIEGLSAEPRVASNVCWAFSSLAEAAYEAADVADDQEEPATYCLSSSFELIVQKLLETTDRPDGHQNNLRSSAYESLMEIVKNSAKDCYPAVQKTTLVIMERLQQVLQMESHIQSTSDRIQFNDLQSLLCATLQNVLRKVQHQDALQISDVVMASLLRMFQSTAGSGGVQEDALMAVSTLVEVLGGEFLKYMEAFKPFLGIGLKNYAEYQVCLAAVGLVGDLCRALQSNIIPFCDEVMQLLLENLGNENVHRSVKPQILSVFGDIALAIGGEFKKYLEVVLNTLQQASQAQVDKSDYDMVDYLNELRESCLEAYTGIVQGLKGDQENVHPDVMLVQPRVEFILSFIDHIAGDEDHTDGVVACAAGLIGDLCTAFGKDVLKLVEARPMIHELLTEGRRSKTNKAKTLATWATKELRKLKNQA
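FRET biosensor Rango (snurportin 1 IBB between N-terminal EYFP and C-terminal Cerulean), 50 nM in PBS/1 mM DTT/0.02% Tween-20/0.1% BSA, preincubated 5 min RT with compound; 0.125 microM importin beta added, 45 min RT, CFP/YFP FRET ratio read.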
KCNH2 WT inh: KCNH2 (human, wildtype) channel inhibition; Q12809; AID 720551; U2OS, BacMam KCNH2, thallium flux FluxOr; stronger effect = lower value; 0.37% of 340,000 active; activity change, % at 1.84 µM;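 active means maximum activity change below -70%; inconclusive means maximum activity change between -70% and -50%; inactive means maximum activity change above -50%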; further: on the % scale 0 is the no-effect control and ±100 the full control effect
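U2OS cells were transduced with wild-type KCNH2 virus (2.03 x 10^8 / mL) for 4 h at room temperature, then cultured overnight at 37 C. Thallium flux was read with FluxOr dye. Rate constants were normalized to DMSO controls.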
KCNH2 3.1 block: blocks the human KCNH2 3.1 channel isoform | U2OS KCNH2 3.1, thallium flux FluxOr; stronger effect = lower value | AID 720553 | activity change, % (tested at about 1.8 µM) | 0.95% of 340,000 active;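 active means maximum activity change below -70%; inconclusive means maximum activity change from -70% to -50%; inactive means maximum activity change above -50%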;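 further: thallium influx rate constant from kinetic fluorescence after stimulation buffer; on the % scale 0 is the no-effect control and ±100 the full control effect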
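Steps: virus added to U2OS suspension (4 h, RT, dark); medium with 10% FBS added, cells plated, 37 C overnight; FluxOr/Red40 loading buffer 45 min RT; stimulation buffer, 2 min kinetic read; rate constant normalized.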
* marks the source's active call; other numbers are inactive results; ? = inconclusive; . = no result given; [ ] = dose if it differs, or a comment. Unless noted, the call rests on the fitted dose curve.

SMILES	Rango release inh	Mm-Cpn inhibitor	CCT modulator	Rango-impB inh	KCNH2 WT inh	KCNH2 3.1 block
CC(C)(C)OC(=O)[C@H](Cc1ccccc1)NC(=O)c1nc[nH]c1C(=O)NCc1ccccc1	1%	.	1	0%	0	-107*
CCN(CC)S(=O)(=O)c1cccc(C(=O)N[C@H](C(=O)O)C(C)C)c1	-6%	2%	0	0%	-170*	-3
Cc1c(C(=O)CN2CCN(c3ccccc3)CC2)c2ccccc2n1C	11%	0%	-1	1%	?	-10
N#Cc1ccc(-c2ccc(OCC(O)CN3CCOCC3)cc2)cc1 (centres undefined)	-13%	-5%	-2	3%	0	-11
CC1CCCN(C(=O)CN2CCC(c3nc4ccc(Cl)cc4[nH]3)CC2)C1 (centres undefined)	-6%	1%	-3	0%	23	-7
COc1ccc(-n2nc(C(=O)NCC(=O)N3CCN(c4ccccc4F)CC3)c3ccccc3c2=O)cc1OC	1%	-16%	-15	-2%	-14	12
CCCCc1c(-c2cccc(Br)c2)ncn1CCc1ccccc1OC	.	.	-1	.	.	.
Cc1ccc(Cl)cc1N1CCN(CC(O)COC(C)C)CC1 (centres undefined)	-8%	-1%	-2	5%	28	-77*
C=CCNC(=S)N1CCN(Cc2ccccc2)CC1	9%	-1%	2	-2%	-12	13
Cc1cccc(NC(=S)Nc2cccc(C)n2)n1	-14%	1%	-18	0%	13	-147*
c1ccc2[nH]c(NCc3ccc4c(c3)OCO4)nc2c1	12%	0%	-3	-1%	-126*	-11
COc1nnc(-c2ccc(C)cc2)c2ccccc12	-19%	-3%	0	-2%	-4	-90*
CC(C)CSc1nc2c(=O)[nH][nH]c(=O)c2n1Cc1ccccc1	3%	0%	0	3%	-14	12
CCOc1cc(C(=S)N2CCOCC2)ccc1OS(=O)(=O)c1ccccc1[N+](=O)[O-]	1%	-4%	-1	-1%	47	2
Cc1cccn2cc(COc3ccc(-c4ccccc4)cc3)nc12	4%	1%	2	-4%	4	-101*
COc1ccc(C(=O)n2nc(-c3ccco3)nc2SC)cc1OC	-14%	3%	-6	-4%	-132*	-177*
COc1cccc(-c2csc(N3CCC(C(N)=O)CC3)n2)c1	.	-3%	.	.	.	.
CCCCC(CC)C(=O)Nc1cc(C(=O)NCCC)ccc1N1CCC2(CC1)CC(c1cccc(Br)c1)=NO2 (centres undefined)	1%	-4%	-1	0%	-84*	?
O=C(Nc1cc(F)cc(F)c1)c1sc(Cl)nc1-c1ccccc1	-3%	50µM*	-2	3%	15	3
Cc1cccc2c1-c1sc(C(=O)Nc3cccnc3)cc1CO2	?	-1%	1	?	16	-8
O=[N+]([O-])c1cccc(OCCN2CCC(Cc3ccccc3)CC2)c1	-9%	0%	0	-3%	5	-70*
O=C(CSc1nc2ccccc2c(=O)n1-c1ccc(F)cc1F)NC1CC1	.	.	0	.	-5	-1
O=C(NCc1ccccc1)c1onc(CSc2ccccc2)c1C(=O)NCC1CC1	6%	0%	-5	1%	-13	-1
CCn1c(O)c(/C=C/C=C/C=Nc2ccccc2)sc1=S	-14%	-4%	0	0%	-226*	-184*
OCC1(CCCc2ccccc2)CCN(Cc2ccc(F)cc2)CC1	2%	-4%	-2	2%	5	-10
SMILES	Rango release inh	Mm-Cpn inhibitor	CCT modulator	Rango-impB inh	KCNH2 WT inh	KCNH2 3.1 block
Cc1ccc(C)c(Nc2nc3c(S(=O)(=O)c4ccccc4)nnn3c3ccccc23)c1	5%	1%	0	-4%	-2	-72*
CC1CC(C)CN(c2ccc(-n3cnnn3)cc2[N+](=O)[O-])C1 (centres undefined)	-7%	0%	-1	?	5	-20
COC(=O)c1cccc(NC(=O)CCN2C(=O)C3CC=CCC3C2=O)c1 (centres undefined)	-2%	0%	1	-1%	-2	28
O=C(OCC1OC(n2cnc3c(N(C(=O)c4ccccc4)C(=O)c4ccccc4)ncnc32)C(O)C1F)c1ccccc1 (centres undefined)	7%	1%	-3	3%	-4	-86*
O=C(NC1=C(Nc2ccc(Cl)cc2)C(=O)c2ccccc2C1=O)c1ccccc1	6%	-2%	-2	3%	2	-1
NNC(=O)C12CC3CC(C1)CC(n1ncnn1)(C3)C2	0%	0%	-2	0%	-1	-4
O=C(Cn1nnc(-c2ccccc2F)n1)Nc1ccc(S(=O)(=O)NC2CCCC2)cc1	0%	-7%	-1	-1%	-12	1
O=C(c1ccc([N+](=O)[O-])cc1)N(Cc1cccs1)C1CCS(=O)(=O)C1 (centres undefined)	7%	1%	-2	0%	31	-101*
CCN(c1ccccc1)S(=O)(=O)c1ccc2c(c1)OCCO2	-2%	2%	-1	1%	-1	-14
CCOc1ccc(CSC2=NCCN2)cc1[N+](=O)[O-]	-16%	-3%	-2	3%	8	-91*
O=C(CCN1CCN(C/C=C/c2ccccc2)CC1)Nc1ccccc1F	11%	4%	-1	0%	-49	-102*
NC(=O)C1(C(N)=O)OC1c1ccc(Cl)c(Cl)c1 (centres undefined)	-27%	-1%	-57*	6%	-8	-8
O=[N+]([O-])c1cc(-n2cnnn2)ccc1N1CCC(Cc2ccccc2)CC1	13%	0%	-3	1%	4	-81*
CCOc1ccccc1/C=C/c1onc(C)c1S(=O)(=O)N1CCC(C(=O)N(CC)CC)CC1	10%	-2%	-3	0%	3	-95*
O=C(Nc1c2c(nn1-c1ccc(F)cc1)CS(=O)(=O)C2)C1CCCC1	-24%	-3%	-2	3%	3	-21
COC(=O)C1CCN(C(=O)c2oc3c(Cl)cc(C)cc3c2C)CC1	1%	3%	-1	0%	-7	11
COc1ccc(C2=NS(=O)(=O)N(C)C(C(=O)N3CCCCC3C)=C2)cc1 (centres undefined)	26%	1%	-1	3%	-5	-25
CN(Cc1ccon1)C(=O)C1CCC(=O)N(Cc2ccc(Cl)cc2)C1 (centres undefined)	11%	2%	-2	0%	1	-4
O=[N+]([O-])c1ccc(CN2CCN(Cc3c[nH]c4ccccc34)CC2)cc1	-8%	-5%	2	0%	-38	-77*
